# Tests used:
# Assay in all cases: DAPPL (digital affinity profiling via proximity ligation, sequencing); 10 mM Tris-HCl pH 7.5, 50 mM NaCl, 1 mM DTT, 4% glycerol, room temperature, 30 min; GST-TFs on glutathione beads, 16-mer random dsDNA library, 0.1% formaldehyde crosslink after washing; high values mean tight binding
# Settings in all cases: protein: recombinant; tags: N-terminal GST; dsDNA, one strand shown
# [1] = target: T1, SPIC (Homo sapiens, UniProt Q8N5J4 1-248)
# T1 sequence: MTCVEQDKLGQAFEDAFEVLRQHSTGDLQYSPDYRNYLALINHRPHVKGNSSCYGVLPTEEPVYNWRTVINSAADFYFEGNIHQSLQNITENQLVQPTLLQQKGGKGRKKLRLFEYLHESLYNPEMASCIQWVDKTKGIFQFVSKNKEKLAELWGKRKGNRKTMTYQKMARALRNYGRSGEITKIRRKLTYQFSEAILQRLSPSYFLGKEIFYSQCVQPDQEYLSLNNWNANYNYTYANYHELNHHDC
# How it was run: (§1)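 Sequencing on an Illumina NextSeq500 followed washing, crosslinking with 0.1% formaldehyde, proximity ligation (BsaI/T4 ligase, 1 h, 37 °C) and PCR amplification of pools that had been incubated for 30 min at room temperature with 200 nmole of a random double-stranded 16-mer DNA library in Tris/NaCl/DTT/glycerol buffer. Each pool held DNA-barcoded human transcription factors, expressed in yeast as GST fusions and captured on glutathione beads, plus a tag-only sample. Binding signal is a hexamer's read frequency for a factor divided by its frequency in the tag-only sample.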
# [2] = target: T2, ELK1 (Homo sapiens, UniProt P19419 1-428)
# T2 sequence: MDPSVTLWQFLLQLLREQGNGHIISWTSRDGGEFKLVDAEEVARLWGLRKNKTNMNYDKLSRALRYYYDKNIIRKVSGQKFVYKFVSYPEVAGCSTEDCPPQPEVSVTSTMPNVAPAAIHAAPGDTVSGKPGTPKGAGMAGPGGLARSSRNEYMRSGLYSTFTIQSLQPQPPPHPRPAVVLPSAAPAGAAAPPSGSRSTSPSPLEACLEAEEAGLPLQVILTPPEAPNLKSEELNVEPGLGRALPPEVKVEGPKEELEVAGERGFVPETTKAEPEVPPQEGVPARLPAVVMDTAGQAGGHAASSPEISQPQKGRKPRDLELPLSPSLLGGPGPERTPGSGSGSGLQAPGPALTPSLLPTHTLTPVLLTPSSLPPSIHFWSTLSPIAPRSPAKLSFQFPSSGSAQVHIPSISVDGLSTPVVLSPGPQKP
# How it was run: as §1
# [3] = target: ELF1 (Homo sapiens, UniProt P32519 1-619)
# Sequence of ELF1 (P32519 whole entry): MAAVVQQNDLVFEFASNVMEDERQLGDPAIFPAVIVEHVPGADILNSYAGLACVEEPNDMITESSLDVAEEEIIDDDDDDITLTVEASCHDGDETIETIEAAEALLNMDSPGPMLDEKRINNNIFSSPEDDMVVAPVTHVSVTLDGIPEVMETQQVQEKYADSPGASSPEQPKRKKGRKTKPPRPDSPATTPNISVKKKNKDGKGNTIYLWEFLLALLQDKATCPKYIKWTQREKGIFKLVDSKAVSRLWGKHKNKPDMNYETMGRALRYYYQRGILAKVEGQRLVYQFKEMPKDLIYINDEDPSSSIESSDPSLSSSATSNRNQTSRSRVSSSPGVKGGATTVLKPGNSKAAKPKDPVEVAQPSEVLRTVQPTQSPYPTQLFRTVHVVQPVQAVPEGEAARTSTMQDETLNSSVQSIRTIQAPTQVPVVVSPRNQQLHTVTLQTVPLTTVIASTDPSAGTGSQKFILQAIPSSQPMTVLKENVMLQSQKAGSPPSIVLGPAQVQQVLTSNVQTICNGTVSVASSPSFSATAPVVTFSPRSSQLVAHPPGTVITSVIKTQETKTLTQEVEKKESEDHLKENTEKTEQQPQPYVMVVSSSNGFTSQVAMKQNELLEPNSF
# How it was run: as §1
# [4] = target: T3, EHF (Homo sapiens, UniProt Q9NZC4 1-300)
# T3 sequence: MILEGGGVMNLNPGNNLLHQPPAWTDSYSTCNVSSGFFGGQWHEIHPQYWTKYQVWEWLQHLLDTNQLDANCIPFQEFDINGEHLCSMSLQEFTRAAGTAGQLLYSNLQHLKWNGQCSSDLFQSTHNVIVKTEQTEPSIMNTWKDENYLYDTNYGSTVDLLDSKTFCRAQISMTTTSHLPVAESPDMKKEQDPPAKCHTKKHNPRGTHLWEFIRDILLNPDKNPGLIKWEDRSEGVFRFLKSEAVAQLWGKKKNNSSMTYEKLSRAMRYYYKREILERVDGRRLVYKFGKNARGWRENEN
# How it was run: as §1
# [5] = target: T4, ELK4 (Homo sapiens, UniProt P28324-2 1-405)
# T4 sequence: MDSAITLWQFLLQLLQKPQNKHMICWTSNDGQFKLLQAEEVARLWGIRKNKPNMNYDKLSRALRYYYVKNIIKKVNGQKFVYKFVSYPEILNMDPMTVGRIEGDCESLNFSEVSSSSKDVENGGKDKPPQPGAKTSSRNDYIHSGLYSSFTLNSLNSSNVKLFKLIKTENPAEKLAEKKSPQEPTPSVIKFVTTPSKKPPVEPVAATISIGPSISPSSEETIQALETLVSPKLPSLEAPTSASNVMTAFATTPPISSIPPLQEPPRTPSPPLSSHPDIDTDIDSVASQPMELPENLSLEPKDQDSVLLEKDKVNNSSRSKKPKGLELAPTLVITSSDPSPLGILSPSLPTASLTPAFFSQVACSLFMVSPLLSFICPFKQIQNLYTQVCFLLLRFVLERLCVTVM
# How it was run: as §1
# [6] = target: T5, ETV2 (Homo sapiens, UniProt O00321 1-342)
# T5 sequence: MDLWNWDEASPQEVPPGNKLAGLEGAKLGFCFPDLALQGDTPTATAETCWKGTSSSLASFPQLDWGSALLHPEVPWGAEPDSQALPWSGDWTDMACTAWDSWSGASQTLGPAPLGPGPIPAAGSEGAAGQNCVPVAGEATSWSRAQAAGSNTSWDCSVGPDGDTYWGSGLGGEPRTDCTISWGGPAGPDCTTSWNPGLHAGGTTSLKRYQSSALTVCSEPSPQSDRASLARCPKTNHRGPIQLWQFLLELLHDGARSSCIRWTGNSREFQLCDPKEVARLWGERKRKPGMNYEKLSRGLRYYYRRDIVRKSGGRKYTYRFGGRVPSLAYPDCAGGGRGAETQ
# How it was run: as §1
# [7] = target: T6, ELF3 (Homo sapiens, UniProt P78545 1-371)
# T6 sequence: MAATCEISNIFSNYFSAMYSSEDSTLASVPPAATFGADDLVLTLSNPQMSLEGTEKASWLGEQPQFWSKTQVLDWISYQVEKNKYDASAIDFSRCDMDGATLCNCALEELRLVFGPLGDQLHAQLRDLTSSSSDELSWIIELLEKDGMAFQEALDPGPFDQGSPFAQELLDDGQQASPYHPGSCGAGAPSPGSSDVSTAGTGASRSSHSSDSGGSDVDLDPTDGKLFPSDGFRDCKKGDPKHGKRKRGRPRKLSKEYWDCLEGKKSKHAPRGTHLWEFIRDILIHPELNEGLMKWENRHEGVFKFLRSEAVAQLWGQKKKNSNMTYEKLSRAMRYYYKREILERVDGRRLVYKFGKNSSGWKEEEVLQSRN
# How it was run: as §1
# [8] = target: ETV1 (Homo sapiens, UniProt P50549 1-477)
# Sequence of ETV1 (P50549 whole entry): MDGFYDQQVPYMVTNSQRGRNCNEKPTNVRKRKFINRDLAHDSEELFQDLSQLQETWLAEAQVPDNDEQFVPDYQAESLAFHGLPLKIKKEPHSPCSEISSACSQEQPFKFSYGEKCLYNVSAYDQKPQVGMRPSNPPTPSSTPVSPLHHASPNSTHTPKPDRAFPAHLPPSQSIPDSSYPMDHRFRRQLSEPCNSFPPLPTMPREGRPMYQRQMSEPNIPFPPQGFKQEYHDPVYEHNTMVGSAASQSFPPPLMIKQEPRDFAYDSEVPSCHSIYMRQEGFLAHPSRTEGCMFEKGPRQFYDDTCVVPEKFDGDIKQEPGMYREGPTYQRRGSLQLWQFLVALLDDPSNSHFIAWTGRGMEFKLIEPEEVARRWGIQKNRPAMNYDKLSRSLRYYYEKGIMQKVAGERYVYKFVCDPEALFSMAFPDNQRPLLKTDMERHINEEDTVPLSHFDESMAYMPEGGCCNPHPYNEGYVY
# How it was run: as §1
# [9] = target: T7, ERF (Homo sapiens, UniProt P50548 1-548)
# T7 sequence: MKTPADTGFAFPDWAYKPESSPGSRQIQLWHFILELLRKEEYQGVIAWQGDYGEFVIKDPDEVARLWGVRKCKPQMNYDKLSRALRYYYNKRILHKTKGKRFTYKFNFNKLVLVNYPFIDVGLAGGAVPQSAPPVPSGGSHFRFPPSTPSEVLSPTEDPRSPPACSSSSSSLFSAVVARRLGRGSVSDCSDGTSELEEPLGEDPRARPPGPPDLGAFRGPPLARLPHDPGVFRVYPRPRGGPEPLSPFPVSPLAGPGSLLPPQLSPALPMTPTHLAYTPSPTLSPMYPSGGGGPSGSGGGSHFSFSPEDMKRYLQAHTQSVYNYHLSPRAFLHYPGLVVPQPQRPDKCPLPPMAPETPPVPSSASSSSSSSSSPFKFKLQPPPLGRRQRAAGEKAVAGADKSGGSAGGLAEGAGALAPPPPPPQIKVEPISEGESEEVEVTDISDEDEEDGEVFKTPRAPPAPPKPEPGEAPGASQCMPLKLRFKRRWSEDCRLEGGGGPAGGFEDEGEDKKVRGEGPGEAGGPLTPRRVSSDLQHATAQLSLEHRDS
# How it was run: as §1
# [10] = target: T8, SPDEF (Homo sapiens, UniProt O95238 1-335)
# T8 sequence: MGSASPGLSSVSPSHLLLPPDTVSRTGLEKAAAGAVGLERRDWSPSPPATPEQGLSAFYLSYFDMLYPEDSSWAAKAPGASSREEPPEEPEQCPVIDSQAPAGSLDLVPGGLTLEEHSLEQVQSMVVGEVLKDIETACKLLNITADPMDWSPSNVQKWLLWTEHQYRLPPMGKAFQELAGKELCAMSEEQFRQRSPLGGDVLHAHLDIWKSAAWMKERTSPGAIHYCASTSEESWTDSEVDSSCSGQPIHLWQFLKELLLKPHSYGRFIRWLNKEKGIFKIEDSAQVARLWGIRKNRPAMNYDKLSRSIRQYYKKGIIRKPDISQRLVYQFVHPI
# How it was run: as §1
# [11] = target: T9, ELF5 (Homo sapiens, UniProt Q9UKW6-2 1-255)
# T9 sequence: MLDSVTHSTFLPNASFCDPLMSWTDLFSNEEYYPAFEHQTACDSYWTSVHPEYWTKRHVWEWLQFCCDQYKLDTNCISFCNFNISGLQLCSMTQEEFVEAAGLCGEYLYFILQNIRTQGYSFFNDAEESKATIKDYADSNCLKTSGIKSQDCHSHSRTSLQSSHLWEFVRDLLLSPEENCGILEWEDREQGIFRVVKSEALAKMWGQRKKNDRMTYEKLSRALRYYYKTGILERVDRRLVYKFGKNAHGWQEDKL
# How it was run: as §1
Sequence,binding signal [1],binding signal [2],binding signal [3],binding signal [4],binding signal [5],binding signal [6],binding signal [7],binding signal [8],binding signal [9],binding signal [10],binding signal [11]
GCGCGT,"1 fold enrichment (6-mer frequency, TF over GST control)",–,–,–,–,–,–,–,–,–,–
ATCACG,"1.04 fold enrichment (6-mer frequency, TF over GST control)","1.04 fold enrichment (6-mer frequency, TF over GST control)","1.03 fold enrichment (6-mer frequency, TF over GST control)","1.08 fold enrichment (6-mer frequency, TF over GST control)","1 fold enrichment (6-mer frequency, TF over GST control)","1.07 fold enrichment (6-mer frequency, TF over GST control)","1.01 fold enrichment (6-mer frequency, TF over GST control)","1.02 fold enrichment (6-mer frequency, TF over GST control)","1.07 fold enrichment (6-mer frequency, TF over GST control)","1.07 fold enrichment (6-mer frequency, TF over GST control)","1.02 fold enrichment (6-mer frequency, TF over GST control)"
